# PubChem BioAssay AID456 (Sanford-Burnham Center for Chemical Genomics, 2006)
# Screen size: about 10,000 compounds; about 25 (0.2%) were called active.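 Rule for the calls: active = top tenth filtered wells with inhibition above zero that passed visual or statistical confirmation; inactive = the rest, including hits rejected on review.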 For the sample, actives were picked, then their nearest neighbours and some compounds at random. Potency and affinity values are given separately.
# Experiment: suppression of endothelial VCAM-1 upregulation – imaging, high-content imaging, pooled HUVEC, TNFa stimulus (AID 456);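 for inhibition: VCAM-1 immunofluorescence minus red nonspecific channel after plate median normalization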
# Settings: HUVEC TNFa-induced VCAM-1 surface expression, immunofluorescence imaging;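 compounds screened at 5 µM final in the well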
row,Structure (SMILES),inhibition
1,Cc1cc2cc(CN(CC3CCCO3)C(=O)c3cnccn3)c(=O)[nH]c2cc1C (centres undefined),inactive
2,CCC1CCCCN1CCCNC(=O)CC1Oc2ccc(C)cc2NC1=O (centres undefined),inactive
3,CCOc1ccc(N(CC(=O)Nc2ccc(C)c(C)c2)S(=O)(=O)c2c(C)noc2C)cc1,inactive
4,CCOC(=O)c1c(NC(=O)CSc2nnc(-c3cccnc3)o2)sc(C)c1C,inactive
5,COc1ccc2cc(CN(CCO)C(=O)c3ccccc3F)c(=O)[nH]c2c1,inactive
6,COC(=O)c1cc(Oc2ccc(C(=O)OC)cc2N)cc(C(=O)OC)c1,inactive
7,c1ccc(Cn2ncc3c2ncn2c(-c4ccncc4)nnc32)cc1,inactive
8,C#CCN1C(=O)C(O)(CC(=O)c2cccc(OC)c2)c2ccccc21 (centres undefined),inactive
9,O=C(NCCN1CCOCC1)c1csc2c1CCCC2,inactive
10,c1cc(C(c2nnnn2C2CCCC2)N2CCOCC2)ccn1 (centres undefined),inactive
11,CCCC(=O)O[C@]1(C(=O)CCl)[C@@H](C)C[C@H]2[C@@H]3CCC4=CC(=O)C=C[C@]4(C)[C@@]3(F)C(=O)C[C@@]21C,inactive
12,COc1cc(CNc2ccc(N3CCOCC3)c(C(=O)O)c2)ccc1OCC(N)=O,inactive
13,Cc1ccc(-c2[nH]nc3c2C(c2ccc(OC(=O)N4CCOCC4)cc2)C(C#N)=C(N)O3)cc1 (centres undefined),inactive
14,CCOC(=O)c1cccc(NC(=O)CSc2nnc(-c3ccoc3C)n2CCOC)c1,inactive
15,CNC(=O)CSc1nnc(-c2cc(C)cc(C)c2)o1,inactive
16,CCN(CC)C(=O)CSc1nnc([C@@H](N)Cc2ccccc2)o1,inactive
17,Cc1occc1C(=O)N1CCN(Cc2ccccc2)CC1,inactive
18,CCOc1ccc(-c2cc(C(=O)N3CCN(c4ccccn4)CC3)c3ccccc3n2)cc1,inactive
19,CCOc1ccc2cc(C#N)c(SCC(=O)N3CCC(C)CC3)nc2c1,69.1% (active)
20,Cc1csc(NC(=O)CCCSc2nc3ccccc3s2)n1,inactive
21,COC(=O)c1c(N)sc(C(=O)N2CCOCC2)c1C,inactive
22,CS(=O)(=O)N1CCN(c2ccccc2NC(=O)c2ccc(-c3ccc(Cl)cc3Cl)o2)CC1,70.7% (active)
23,Cc1n[nH]c(C)c1S(=O)(=O)N1CCCCCC1,inactive
24,Cc1ccc(N2CCN(C(=S)c3ccc(N(C)C)cc3)CC2)cc1,inactive
25,CCC(c1c(C)n(C)n(-c2ccccc2)c1=O)c1c(C)n(C)n(-c2ccccc2)c1=O,inactive
26,Cc1ccc2c(c1)NC(=O)C(CC(=O)NC1CCCCC1C)O2 (centres undefined),inactive
27,COC(=O)c1cc(=O)n(Cc2ccc3c(c2)OCO3)c(=Nc2ccccc2)s1,96.4% (inactive)
28,c1cc2c(cc1Nc1nc(-c3ccc4c(c3)OCO4)cs1)OCCO2,inactive
29,CCN(CC)CCn1c(=N)n(CCO)c2ccccc21,inactive
